# Assay results as given in ChEMBL document CHEMBL1961873, “Compounds: GSK PKIS; Assays: Nanosyn kinase panel” (2012).
# Key:
# [1] = target: T1, Serine/threonine-protein kinase D2 (Homo sapiens) (UniProt Q9BZL6); conditions: at 1 µM;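 further: mean value of PRKD2 inhibition, from the GSK PKIS screening panel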
# T1 sequence (whole entry): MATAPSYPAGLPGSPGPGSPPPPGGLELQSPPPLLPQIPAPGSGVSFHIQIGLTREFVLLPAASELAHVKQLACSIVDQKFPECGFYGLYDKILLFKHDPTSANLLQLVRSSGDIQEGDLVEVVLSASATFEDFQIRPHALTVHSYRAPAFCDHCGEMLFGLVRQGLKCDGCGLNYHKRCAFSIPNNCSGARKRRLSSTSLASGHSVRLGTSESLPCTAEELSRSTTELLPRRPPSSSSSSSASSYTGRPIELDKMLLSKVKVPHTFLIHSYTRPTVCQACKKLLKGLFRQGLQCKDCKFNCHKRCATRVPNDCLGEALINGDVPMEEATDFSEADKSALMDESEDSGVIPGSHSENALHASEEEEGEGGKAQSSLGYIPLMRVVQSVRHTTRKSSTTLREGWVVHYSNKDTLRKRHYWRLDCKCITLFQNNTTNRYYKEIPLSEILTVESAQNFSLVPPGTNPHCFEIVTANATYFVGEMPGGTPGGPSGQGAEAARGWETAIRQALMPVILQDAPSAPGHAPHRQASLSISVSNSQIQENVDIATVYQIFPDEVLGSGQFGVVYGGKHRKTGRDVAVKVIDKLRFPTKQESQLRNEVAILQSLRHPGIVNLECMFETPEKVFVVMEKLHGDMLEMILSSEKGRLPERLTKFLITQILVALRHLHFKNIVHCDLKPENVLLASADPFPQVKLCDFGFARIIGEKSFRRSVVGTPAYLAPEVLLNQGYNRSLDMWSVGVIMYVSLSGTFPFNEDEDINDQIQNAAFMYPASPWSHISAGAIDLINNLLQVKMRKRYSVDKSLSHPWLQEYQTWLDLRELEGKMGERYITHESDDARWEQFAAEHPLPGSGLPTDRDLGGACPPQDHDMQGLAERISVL
# [2] = target: T2, Serine/threonine-protein kinase D3 (Homo sapiens) (UniProt O94806); conditions: at 0.1 µM
# T2 sequence (whole entry): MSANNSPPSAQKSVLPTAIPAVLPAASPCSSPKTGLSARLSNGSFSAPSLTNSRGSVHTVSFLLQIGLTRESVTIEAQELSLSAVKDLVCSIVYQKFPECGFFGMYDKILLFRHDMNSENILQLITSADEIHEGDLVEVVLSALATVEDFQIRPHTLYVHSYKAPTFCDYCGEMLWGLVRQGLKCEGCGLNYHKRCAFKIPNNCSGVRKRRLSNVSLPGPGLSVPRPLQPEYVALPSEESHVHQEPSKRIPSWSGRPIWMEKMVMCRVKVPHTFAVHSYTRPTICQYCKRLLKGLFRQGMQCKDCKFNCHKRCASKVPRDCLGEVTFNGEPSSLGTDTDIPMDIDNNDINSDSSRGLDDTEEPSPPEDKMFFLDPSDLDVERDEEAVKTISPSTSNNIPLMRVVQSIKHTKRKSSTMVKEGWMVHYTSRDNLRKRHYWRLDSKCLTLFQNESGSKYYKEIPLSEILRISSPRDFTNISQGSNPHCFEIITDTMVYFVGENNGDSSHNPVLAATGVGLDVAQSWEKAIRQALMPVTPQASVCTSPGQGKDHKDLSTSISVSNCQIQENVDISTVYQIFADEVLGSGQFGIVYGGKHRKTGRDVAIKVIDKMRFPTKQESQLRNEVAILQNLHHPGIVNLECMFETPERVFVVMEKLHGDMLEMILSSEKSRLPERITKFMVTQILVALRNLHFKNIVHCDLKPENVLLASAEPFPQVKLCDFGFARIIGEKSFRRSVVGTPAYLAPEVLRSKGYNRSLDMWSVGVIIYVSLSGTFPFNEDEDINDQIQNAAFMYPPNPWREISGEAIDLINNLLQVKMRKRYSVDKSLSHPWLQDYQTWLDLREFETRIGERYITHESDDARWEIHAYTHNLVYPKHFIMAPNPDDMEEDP
# [3] = target: T2, Serine/threonine-protein kinase D3 (Homo sapiens); conditions: at 1 µM
# [4] = target: T3, cGMP-dependent protein kinase 1 (Homo sapiens) (UniProt Q13976); conditions: at 0.1 µM
# T3 sequence (whole entry): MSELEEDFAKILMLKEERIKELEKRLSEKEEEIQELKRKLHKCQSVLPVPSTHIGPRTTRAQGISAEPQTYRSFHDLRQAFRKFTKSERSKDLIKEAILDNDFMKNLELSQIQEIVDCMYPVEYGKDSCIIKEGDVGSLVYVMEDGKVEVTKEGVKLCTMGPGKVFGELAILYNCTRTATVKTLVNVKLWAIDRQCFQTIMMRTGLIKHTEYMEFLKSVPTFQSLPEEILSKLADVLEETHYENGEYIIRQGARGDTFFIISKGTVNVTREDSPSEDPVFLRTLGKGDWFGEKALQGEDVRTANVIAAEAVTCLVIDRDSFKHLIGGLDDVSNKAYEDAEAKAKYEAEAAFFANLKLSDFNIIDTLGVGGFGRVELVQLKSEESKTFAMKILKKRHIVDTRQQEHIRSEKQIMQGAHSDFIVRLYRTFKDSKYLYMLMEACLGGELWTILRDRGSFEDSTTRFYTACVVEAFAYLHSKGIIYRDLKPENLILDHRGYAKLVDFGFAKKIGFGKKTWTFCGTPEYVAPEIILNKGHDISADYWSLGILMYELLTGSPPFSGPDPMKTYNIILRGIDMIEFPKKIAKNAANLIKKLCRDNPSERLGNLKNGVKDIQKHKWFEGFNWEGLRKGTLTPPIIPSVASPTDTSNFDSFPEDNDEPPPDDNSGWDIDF
# [5] = target: T3, cGMP-dependent protein kinase 1 (Homo sapiens); conditions: at 1 µM
# [6] = target: T4, cGMP-dependent protein kinase 2 (Homo sapiens) (UniProt Q13237); conditions: at 0.1 µM
# T4 sequence (whole entry): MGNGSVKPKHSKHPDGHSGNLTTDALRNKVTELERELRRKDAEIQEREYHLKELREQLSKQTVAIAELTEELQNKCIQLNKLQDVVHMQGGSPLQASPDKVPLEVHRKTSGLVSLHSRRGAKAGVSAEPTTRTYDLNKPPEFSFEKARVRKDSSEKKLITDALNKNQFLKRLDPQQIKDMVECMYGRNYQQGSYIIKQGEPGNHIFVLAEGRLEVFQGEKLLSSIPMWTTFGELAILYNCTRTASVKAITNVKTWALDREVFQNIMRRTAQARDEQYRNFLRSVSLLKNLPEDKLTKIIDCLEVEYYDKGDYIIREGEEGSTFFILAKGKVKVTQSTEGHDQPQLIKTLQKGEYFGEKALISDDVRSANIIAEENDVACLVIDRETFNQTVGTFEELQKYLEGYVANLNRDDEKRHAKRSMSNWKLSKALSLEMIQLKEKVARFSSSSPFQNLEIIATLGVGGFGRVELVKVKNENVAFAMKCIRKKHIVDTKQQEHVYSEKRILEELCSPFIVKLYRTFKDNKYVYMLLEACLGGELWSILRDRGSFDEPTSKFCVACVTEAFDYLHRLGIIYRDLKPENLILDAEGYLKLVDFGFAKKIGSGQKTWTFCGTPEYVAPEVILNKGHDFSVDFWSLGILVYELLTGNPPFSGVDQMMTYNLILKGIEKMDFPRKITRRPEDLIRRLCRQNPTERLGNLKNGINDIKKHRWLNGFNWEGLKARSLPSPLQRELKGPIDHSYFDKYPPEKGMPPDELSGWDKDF
# [7] = target: T4, cGMP-dependent protein kinase 2 (Homo sapiens); conditions: at 1 µM
# [8] = target: T5, cAMP-dependent protein kinase catalytic subunit PRKX (Homo sapiens) (UniProt P51817); conditions: at 0.1 µM
# T5 sequence (whole entry): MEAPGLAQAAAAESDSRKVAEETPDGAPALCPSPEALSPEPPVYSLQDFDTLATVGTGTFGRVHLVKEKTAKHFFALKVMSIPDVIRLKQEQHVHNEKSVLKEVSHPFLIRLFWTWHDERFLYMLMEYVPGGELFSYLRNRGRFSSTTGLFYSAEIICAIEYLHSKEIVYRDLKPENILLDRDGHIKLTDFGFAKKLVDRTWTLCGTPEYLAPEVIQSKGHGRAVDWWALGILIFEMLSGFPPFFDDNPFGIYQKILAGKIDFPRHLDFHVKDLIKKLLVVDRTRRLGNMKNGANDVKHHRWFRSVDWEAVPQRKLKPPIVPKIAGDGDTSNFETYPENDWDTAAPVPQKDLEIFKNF
# [9] = target: T5, cAMP-dependent protein kinase catalytic subunit PRKX (Homo sapiens); conditions: at 1 µM
# [10] = target: Rho-associated protein kinase 1 (Homo sapiens) (UniProt Q13464); conditions: at 0.1 µM;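 further: values are mean percent inhibition of ROCK1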
# Rho-associated protein kinase 1 (Homo sapiens), sequence (Q13464 2-1354 limits assumed): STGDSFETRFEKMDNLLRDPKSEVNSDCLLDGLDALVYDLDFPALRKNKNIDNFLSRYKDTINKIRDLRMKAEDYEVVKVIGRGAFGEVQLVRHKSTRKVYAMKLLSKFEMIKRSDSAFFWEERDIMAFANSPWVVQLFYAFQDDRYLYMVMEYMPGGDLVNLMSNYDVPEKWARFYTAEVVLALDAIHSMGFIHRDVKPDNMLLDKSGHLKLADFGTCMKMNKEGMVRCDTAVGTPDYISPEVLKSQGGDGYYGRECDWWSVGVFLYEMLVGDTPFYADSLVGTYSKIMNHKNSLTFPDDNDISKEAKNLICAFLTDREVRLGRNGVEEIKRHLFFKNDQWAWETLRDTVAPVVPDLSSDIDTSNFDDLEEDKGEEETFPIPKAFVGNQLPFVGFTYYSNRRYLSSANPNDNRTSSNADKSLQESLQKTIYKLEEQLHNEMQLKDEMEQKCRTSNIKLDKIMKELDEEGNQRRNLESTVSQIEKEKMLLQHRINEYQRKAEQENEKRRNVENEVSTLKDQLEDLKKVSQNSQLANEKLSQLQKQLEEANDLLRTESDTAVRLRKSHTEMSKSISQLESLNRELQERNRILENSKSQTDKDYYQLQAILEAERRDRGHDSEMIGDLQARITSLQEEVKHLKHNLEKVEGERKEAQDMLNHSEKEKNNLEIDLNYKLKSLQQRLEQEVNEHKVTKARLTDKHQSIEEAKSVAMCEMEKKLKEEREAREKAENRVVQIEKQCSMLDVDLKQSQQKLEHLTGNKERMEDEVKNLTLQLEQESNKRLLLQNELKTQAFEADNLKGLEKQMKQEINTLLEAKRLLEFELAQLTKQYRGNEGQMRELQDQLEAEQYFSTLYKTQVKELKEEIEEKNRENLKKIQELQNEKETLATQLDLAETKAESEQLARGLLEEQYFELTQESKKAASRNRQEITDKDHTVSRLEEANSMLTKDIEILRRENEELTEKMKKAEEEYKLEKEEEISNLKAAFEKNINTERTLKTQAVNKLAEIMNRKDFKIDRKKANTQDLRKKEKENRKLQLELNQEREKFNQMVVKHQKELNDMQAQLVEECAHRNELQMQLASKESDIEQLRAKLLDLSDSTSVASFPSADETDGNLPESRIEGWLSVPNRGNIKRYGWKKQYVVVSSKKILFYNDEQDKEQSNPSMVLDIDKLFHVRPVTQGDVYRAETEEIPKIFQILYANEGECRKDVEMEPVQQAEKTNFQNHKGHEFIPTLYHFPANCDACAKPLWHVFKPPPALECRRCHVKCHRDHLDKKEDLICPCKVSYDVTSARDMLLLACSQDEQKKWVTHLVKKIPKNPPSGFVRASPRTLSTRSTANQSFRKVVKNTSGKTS
SMILES,inhibition [1] [%],inhibition [2] [%],inhibition [3] [%],inhibition [4] [%],inhibition [5] [%],inhibition [6] [%],inhibition [7] [%],inhibition [8] [%],inhibition [9] [%],inhibition [10] [%]
CCc1nccc2c1nc(-c1nonc1N)n2CC,3.17,1.43,2.71,0.88,7.44,2.5,21.1,-0.13,-0.42,1.09
N#Cc1ccc(Oc2nccc(-c3c(-c4ccc(F)cc4)ncn3C3CCNCC3)n2)cc1,5.05,5.58,5.89,2.79,2.48,2.19,2.92,1.03,2.01,2.51
CS(=O)(=O)CCNCc1cc(-c2cc3c(Nc4ccc(OCc5cccc(F)c5)c(Cl)c4)ncnc3s2)cs1,4.68,4.68,5.41,4.85,8.33,3.09,4.67,1.65,2.04,3.25
C/C(Nc1ccc(S(N)(=O)=O)cc1)=C1/C(=O)Nc2ccccc21,11.3,-0.08,9.13,0.96,3.66,0.21,8.25,1.97,4.84,2.38
O=C1Nc2ccc(I)cc2C1=Cc1cc(Br)c(O)c(Br)c1,1.24,3.73,3.16,3.82,5.76,2.47,6.45,0.49,2.04,2.76
COc1cc2ncn(-c3cc(OCc4ccccc4C(F)(F)F)c(C(C)=O)s3)c2cc1OC,2.55,2.93,3.23,1.35,0.72,0.9,0,0.6,0.44,0.94
NC(=O)c1cc(-c2ccc(F)cc2)cc(-c2ccncc2)c1N,4.06,3.88,2.86,1.49,5.83,1.73,2.74,1.1,3.07,-0.55
O=C(Nc1n[nH]c2nc(-c3ccc(O)cc3)c(Br)cc12)C1CC1,5.92,5.64,6.49,3.5,6.22,5.14,27.8,3.04,4.28,0.72
COc1cc2ncn(-c3cc(OCCc4ccccc4)c(C(N)=O)s3)c2cc1OC,4.84,3.76,4.36,2.33,4.13,1.3,2.13,0.24,-4.15,0.26
Fc1ccc(-c2c(-c3ccncc3)nc3n2CCS3)cc1,0.4,0.15,1.02,4.15,8.03,2.62,7.38,6.08,14.6,8.73
CCS(=O)(=O)c1ccc(OC)c(Nc2ncc(-c3ccccc3Cl)o2)c1,1.98,0.34,0.32,1.27,3.79,0.72,2.95,0.64,0.38,-0.11
CNC(=O)c1cncc(/C=C/c2c(C)cccc2C)c1,-2.22,-2.33,-3.04,-0.33,4.28,0.8,1.58,0.26,0.53,-0.35
Fc1ccc(-c2ncn(C3CCNCC3)c2-c2ccnc(Oc3ccc4c(c3)OCO4)n2)cc1,9.53,5.01,9.26,2.62,2.47,3.43,2.62,1.9,2.4,2.94
C#Cc1cccc(Nc2ncnc3ccc(OCCCCNCCS(C)(=O)=O)cc23)c1,26.7,3.35,15,1.04,7.37,2.75,8.83,2.48,4.38,1.86
COc1cc(Nc2ncc3c(C)nc(-c4cccc(Oc5ccccc5)c4)n3n2)cc(OC)c1OC,3,1.74,3.77,1.98,2.3,1.18,2.71,1.26,-0.03,1.05
C[C@@H](Oc1cc(-n2cnc3ccc(OC4CCN(C)CC4)cc32)sc1C(N)=O)c1ccccc1Cl,1.06,0.8,3.55,3.98,4.08,1.43,4.43,2.2,-1.84,1.76
Fc1ccc(-c2ncn(C3CCNCC3)c2-c2ccnc(Oc3ccc(F)c(F)c3)n2)cc1,3.98,1.09,5.58,2.42,0.89,0.9,4.44,1.98,2.55,1.38
